Results from PubChem BioAssay (NCI).
About 83,000 compounds went through this panel and 20% of them were active in at least one assay; those are over-represented in the sample as a whole.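 Single-concentration screen, 48 h exposure, 96-well plates. Endpoint: percent growth. Below 10 = active.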 Activity calls are given as the source filed them.

Experiments:
Experiment in all cases: NCI-60 one-dose screen, 48 h (100 = growth as untreated, 0 = no growth, -100 = all killed)
Conditions in all cases: 10 µM unless noted
RPMI-8226 leukemia = system: RPMI-8226 leukemia
OVCAR-8 ovarian = system: OVCAR-8 ovarian
OVCAR-5 ovarian = system: OVCAR-5 ovarian
OVCAR-4 ovarian = system: OVCAR-4 ovarian
SK-OV-3 ovarian = system: SK-OV-3 ovarian
IGROV1 ovarian = system: IGROV1 ovarian
OVCAR-3 ovarian = system: OVCAR-3 ovarian
HS 578T breast = system: HS 578T breast
NCI/ADR-RES ovarian = system: NCI/ADR-RES ovarian

Measured: growth

COc1ccc(/C(=N/O)c2cc(OC)c(OC)c(OC)c2)c(OC)c1N
active: OVCAR-3 ovarian 1.89% | HS 578T breast 8.77%
inactive: RPMI-8226 leukemia 32% | OVCAR-8 ovarian 40.7% | OVCAR-5 ovarian 71.9% | OVCAR-4 ovarian 50% | SK-OV-3 ovarian 35.7% | IGROV1 ovarian 55% | NCI/ADR-RES ovarian 31%

CCNCc1ccncc1
inactive: RPMI-8226 leukemia 98.8% | OVCAR-5 ovarian 112% | OVCAR-4 ovarian 97.8% | SK-OV-3 ovarian 94.7% | IGROV1 ovarian 111% | OVCAR-3 ovarian 110% | NCI/ADR-RES ovarian 106%

COc1cc(C2CC(c3c(C)[n+]([O-])c4ccccc4[n+]3[O-])=NN2)cc(OC)c1OC (centres undefined)
inactive: RPMI-8226 leukemia 102% | OVCAR-8 ovarian 109% | OVCAR-5 ovarian 100% | OVCAR-4 ovarian 104% | SK-OV-3 ovarian 103% | IGROV1 ovarian 16.2% | OVCAR-3 ovarian 98% | HS 578T breast 103% | NCI/ADR-RES ovarian 101%

Cc1nc2scc(-c3ccccc3)n2c(=O)c1CCO
inactive: RPMI-8226 leukemia 102% | OVCAR-8 ovarian 109% | OVCAR-5 ovarian 109% | SK-OV-3 ovarian 105% | IGROV1 ovarian 98.1% | OVCAR-3 ovarian 100% | HS 578T breast 95% | NCI/ADR-RES ovarian 112%

OC1CC2c3ccccc3C1c1ccccc12 (centres undefined)
inactive: RPMI-8226 leukemia 104% | OVCAR-8 ovarian 106% | OVCAR-5 ovarian 113% | OVCAR-4 ovarian 100% | SK-OV-3 ovarian 112% | OVCAR-3 ovarian 112% | HS 578T breast 104% | NCI/ADR-RES ovarian 110%

O=C(C[N+](=O)[O-])c1ccc(Cl)cc1
inactive: RPMI-8226 leukemia 100% | OVCAR-8 ovarian 116% | OVCAR-5 ovarian 110% | OVCAR-4 ovarian 111% | SK-OV-3 ovarian 113% | OVCAR-3 ovarian 113% | HS 578T breast 100% | NCI/ADR-RES ovarian 109%

CN(C)C1CCC(NC2=CC(=O)C=CC2=O)CC1 (centres undefined)
inactive: RPMI-8226 leukemia 111% | OVCAR-8 ovarian 113% | OVCAR-5 ovarian 118% | OVCAR-4 ovarian 111% | SK-OV-3 ovarian 119% | IGROV1 ovarian 105% | OVCAR-3 ovarian 116% | NCI/ADR-RES ovarian 111%

Cn1c(=O)c2c(nc3n2CCN(CCc2ccc(OCCN4CCOCC4)cc2)C3)n(C)c1=O
inactive: RPMI-8226 leukemia 100% | OVCAR-8 ovarian 109% | OVCAR-5 ovarian 103% | OVCAR-4 ovarian 95.5% | SK-OV-3 ovarian 118% | IGROV1 ovarian 108% | OVCAR-3 ovarian 110% | HS 578T breast 106% | NCI/ADR-RES ovarian 112%

Cc1cc2c(C(C)C)c(O)c(O)c(C=NCCCCC(=O)O)c2c(O)c1-c1c(C)cc2c(C(C)C)c(O)c(O)c(C=NCCCCC(=O)O)c2c1O
inactive: RPMI-8226 leukemia 28.8% | OVCAR-8 ovarian 46.1% | OVCAR-5 ovarian 70.9% | OVCAR-4 ovarian 44.2% | SK-OV-3 ovarian 63.9% | IGROV1 ovarian 41.7% | OVCAR-3 ovarian 45.4% | NCI/ADR-RES ovarian 74.2%

NCCSC(c1ccccc1)(c1ccccc1)c1ccccc1
inactive: OVCAR-8 ovarian 25% | OVCAR-5 ovarian 13.1% | OVCAR-4 ovarian 33.6% | SK-OV-3 ovarian 27.6% | IGROV1 ovarian 22.2%
active: RPMI-8226 leukemia -24.7% | OVCAR-3 ovarian 2.29% | NCI/ADR-RES ovarian -21.9%

Cc1nn(-c2ccc(Cl)cc2)c(=O)n1CCOc1ccccc1Cl
inactive: RPMI-8226 leukemia 88.9% | OVCAR-8 ovarian 92.7% | OVCAR-5 ovarian 102% | SK-OV-3 ovarian 92.9% | IGROV1 ovarian 117% | OVCAR-3 ovarian 121% | HS 578T breast 90.3% | NCI/ADR-RES ovarian 89.9%

CCN1C(=O)N[C@H]2[C@@H]3NC(=O)c4ccc(Cl)n4[C@@H]3C[C@]21O
active: RPMI-8226 leukemia -21.2% | OVCAR-8 ovarian 1.27% | OVCAR-4 ovarian 3.02% | IGROV1 ovarian 1.44% | OVCAR-3 ovarian 2.22% | HS 578T breast -10.9%
inactive: OVCAR-5 ovarian 24.5% | SK-OV-3 ovarian 28.6% | NCI/ADR-RES ovarian 76.4%

Cc1nc2sccn2c1-c1csc(Nc2ccccc2Cl)n1
inactive: RPMI-8226 leukemia 38.9% | OVCAR-5 ovarian 54.9% | OVCAR-4 ovarian 47.3% | SK-OV-3 ovarian 75.9% | IGROV1 ovarian 60.5% | OVCAR-3 ovarian 47.7% | HS 578T breast 76.7% | NCI/ADR-RES ovarian 21.6%

O=C1CCC(=O)N1Cc1ccccc1
inactive: RPMI-8226 leukemia 109% | OVCAR-5 ovarian 97.7% | OVCAR-4 ovarian 96.9% | SK-OV-3 ovarian 113% | OVCAR-3 ovarian 102% | HS 578T breast 102% | NCI/ADR-RES ovarian 89.8%

O=C(CCC(=O)OC1CCCC1)OC1CCCC1
inactive: RPMI-8226 leukemia 95.1% | OVCAR-8 ovarian 91.6% | OVCAR-5 ovarian 98.7% | OVCAR-4 ovarian 107% | SK-OV-3 ovarian 110% | IGROV1 ovarian 110% | OVCAR-3 ovarian 102% | NCI/ADR-RES ovarian 105%

Cc1ccccc1C(=O)c1ccccc1C(=O)O
inactive: RPMI-8226 leukemia 102% | OVCAR-8 ovarian 107% | OVCAR-5 ovarian 111% | OVCAR-4 ovarian 114% | SK-OV-3 ovarian 118% | OVCAR-3 ovarian 107% | HS 578T breast 106% | NCI/ADR-RES ovarian 108%

CCCCCCOc1ccc(C2(Cl)c3ccccc3N(C)c3ccccc32)cc1
inactive: RPMI-8226 leukemia 47.5% | OVCAR-8 ovarian 38.7% | OVCAR-5 ovarian 107% | SK-OV-3 ovarian 60.7% | OVCAR-3 ovarian 32.1% | HS 578T breast 54.7% | NCI/ADR-RES ovarian 52.3%

COc1ccc2c(c1)C=CC(C#N)N2C(=O)c1ccccc1 (centres undefined)
active: OVCAR-3 ovarian -23.7% | NCI/ADR-RES ovarian 6.62%
inactive: RPMI-8226 leukemia 22% | OVCAR-8 ovarian 15.4% | OVCAR-5 ovarian 47.1% | OVCAR-4 ovarian 25.4% | SK-OV-3 ovarian 43.5%

NC(=O)c1c(NC(=O)c2ccc(OCC3CCCO3)cc2)sc2c1CCCC2 (centres undefined)
active: IGROV1 ovarian -23.3%
inactive: RPMI-8226 leukemia 83.7% | OVCAR-8 ovarian 104% | OVCAR-5 ovarian 101% | OVCAR-4 ovarian 115% | SK-OV-3 ovarian 119% | OVCAR-3 ovarian 108% | NCI/ADR-RES ovarian 97.1%

C=CCc1cc(Cl)cc2c(OC(C)=O)c(C(C)=O)c(-c3ccccc3)nc12
inactive: RPMI-8226 leukemia 97.4% | OVCAR-8 ovarian 113% | OVCAR-5 ovarian 111% | OVCAR-4 ovarian 100% | SK-OV-3 ovarian 99.9% | IGROV1 ovarian 82.3% | OVCAR-3 ovarian 107% | HS 578T breast 102% | NCI/ADR-RES ovarian 119%

NC(=O)c1ccc2c(c1)OCO2
inactive: RPMI-8226 leukemia 106% | OVCAR-8 ovarian 108% | OVCAR-5 ovarian 113% | OVCAR-4 ovarian 103% | SK-OV-3 ovarian 130% | OVCAR-3 ovarian 107% | HS 578T breast 98.7% | NCI/ADR-RES ovarian 97%

Cc1cc(C(=O)O)c(N)c(C)n1
inactive: RPMI-8226 leukemia 103% | OVCAR-8 ovarian 112% | OVCAR-5 ovarian 111% | OVCAR-4 ovarian 102% | SK-OV-3 ovarian 129% | OVCAR-3 ovarian 110% | HS 578T breast 101% | NCI/ADR-RES ovarian 108%

COc1cc(/C=C2\C=C(c3ccc(F)cc3)N(Cc3ccccc3)C2=O)cc(OC)c1OC
inactive: RPMI-8226 leukemia 50.7% | OVCAR-8 ovarian 48.8% | OVCAR-5 ovarian 89.6% | OVCAR-4 ovarian 51% | SK-OV-3 ovarian 99.3% | IGROV1 ovarian 84.4% | OVCAR-3 ovarian 70.3% | HS 578T breast 87.1% | NCI/ADR-RES ovarian 62.1%

CC(Br)C(O)c1cc2c(cc1Br)OCO2 (centres undefined)
inactive: RPMI-8226 leukemia 101% | OVCAR-8 ovarian 109% | OVCAR-5 ovarian 108% | OVCAR-4 ovarian 105% | SK-OV-3 ovarian 118% | OVCAR-3 ovarian 109% | HS 578T breast 103% | NCI/ADR-RES ovarian 105%

CCC(c1cccc(Br)c1)C(C(=O)O)c1ccc(OC)cc1 (centres undefined)
inactive: RPMI-8226 leukemia 101% | OVCAR-8 ovarian 107% | OVCAR-5 ovarian 109% | OVCAR-4 ovarian 114% | SK-OV-3 ovarian 107% | IGROV1 ovarian 99.3% | OVCAR-3 ovarian 110% | NCI/ADR-RES ovarian 103%

CN1C(=O)[C@H]2c3c1cccc3[C@@]13NC(=O)O[C@H]1[C@H](CCC3(C)C)C2(C)C
inactive: RPMI-8226 leukemia 97% | OVCAR-8 ovarian 96.1% | OVCAR-5 ovarian 101% | SK-OV-3 ovarian 120% | IGROV1 ovarian 107% | OVCAR-3 ovarian 103% | HS 578T breast 89.1% | NCI/ADR-RES ovarian 98.8%

Cc1ccc(S(=O)(=O)N2CCC(C(=O)Nc3ccc(F)cc3F)CC2)cc1
inactive: RPMI-8226 leukemia 86.5% | OVCAR-8 ovarian 97.8% | OVCAR-5 ovarian 98% | OVCAR-4 ovarian 83.7% | SK-OV-3 ovarian 92.3% | OVCAR-3 ovarian 91.6% | NCI/ADR-RES ovarian 95.4%
active: IGROV1 ovarian -38.5% | HS 578T breast -32.4%

COc1ccc(/C(=N/O)c2cc(F)c(F)c(OC)c2F)cc1O
inactive: RPMI-8226 leukemia 22.1% | OVCAR-8 ovarian 17.7% | OVCAR-5 ovarian 52.1% | OVCAR-4 ovarian 58.6% | SK-OV-3 ovarian 17.3% | IGROV1 ovarian 50.6% | NCI/ADR-RES ovarian 17.4%
active: OVCAR-3 ovarian -2.69%

COC(=O)c1ccc(C)cc1
inactive: RPMI-8226 leukemia 102% | OVCAR-8 ovarian 103% | OVCAR-5 ovarian 110% | OVCAR-4 ovarian 105% | SK-OV-3 ovarian 99.6% | OVCAR-3 ovarian 106% | HS 578T breast 99.5% | NCI/ADR-RES ovarian 106%

CC(=O)OC[Si](C)(C)c1ccccc1
inactive: RPMI-8226 leukemia 110% | OVCAR-8 ovarian 101% | OVCAR-5 ovarian 108% | OVCAR-4 ovarian 103% | SK-OV-3 ovarian 103% | IGROV1 ovarian 114% | OVCAR-3 ovarian 112% | HS 578T breast 103% | NCI/ADR-RES ovarian 112%
